Assay outcomes: PubChem, several laboratories
EWS-Fli inh – EWS/Fli transcriptional activity inhibition; actives 0.67% (n = 350,000); AID 651661; inhibition, % at 12.6 µM; A673 NR0B1-luciferase reporter, viability-normalised;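 active = mean inhibition of at least 50% after viability correction, with every replicate also passing that limit; inconclusive = mean reaches 50% but only one of two replicates passes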;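 also: firefly luciferase signal divided by Alamar Blue viability fluorescence both relative to DMSO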
PAX8 reporter – lowers PAX8-driven luciferase in RMG-I cells; RMG-I TPO-luciferase reporter, SteadyGlo, 24 h; inhibition, % at 12.6 µM; actives 1.2% (n = 360,000);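 active = mean replicate inhibition at least 60% with every replicate also reaching 60%; inconclusive = only one of the two criteria is met; inactive = mean below 60% and not all replicates reaching 60%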;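 also: luciferase light reporting Pax8 driven TPO promoter activity; plate controls were median of neutral control wells for no effect and mitoxantrone controls for full effect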
GAA850 FXN act – activators of GAA850 frataxin (FXN) promoter | HEK293 lucGAA850 FXN promoter luciferase reporter, 24 h; percent of 10 µM SAHA response | activation, % at 6 µM | actives 0.56% (n = 360,000);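 active = activation above the average of all compounds screened plus 3 SD, cutoff fixed separately per campaign, cut at about 7.5% in these data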;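 also: 0% = DMSO wells and 100% = 10 µM SAHA wells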
HIV Env fusion – blocks HIV Env-driven cell-cell fusion | HeLa-JRFL Env/CEM21 cell fusion, luciferase | actives 1.1% (n = 360,000) | inhibition, % at 12.3 µM;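 active = mean replicate inhibition score of at least 50 and every replicate individually at or above 50; inconclusive = only one of the two criteria met; inactive = mean below 50 and not all replicates reaching 50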;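 also: 0% = plate neutral controls and 100% = maraviroc near 300 nM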
CFTR F508del cor – CFTR F508del correction in bronchial cells | CFBE cells, YFP halide quenching; stimulated with forskolin plus potentiator P3; % fluorescence drop versus neutral controls | actives 0.36% (n = 350,000) | activity (quench increase), % at 7.58 µM;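 active = mean added fluorescence quench of at least 8% versus neutral control, with both replicates also reaching 8%; inconclusive = only one of the mean or replicate conditions met; inactive = mean below 8% and not both replicates reaching 8%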;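 also: cells transiently co-express mutant CFTR-F508del with the halide-sensitive YFP; corrector assay measuring rescue of mutant channel to the surface after 24 h compound exposure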
* marks the source's active call; other numbers are inactive results; ? = inconclusive; / = not tested or not shown; [ ] = dose if it differs, or a comment. An excerpt weighted towards active compounds, which were near 2.5% of everything screened.

SMILES | EWS-Fli inh | PAX8 reporter | GAA850 FXN act | HIV Env fusion | CFTR F508del cor
COc1cc(/C=C/C(=O)O)cc(S(=O)(=O)Nc2ccc3[nH]c(=O)[nH]c3c2)c1OC | 0 | -15 | 2 | -22 | 0
O=C(Cc1ccccn1)NCC[C@@H]1CC[C@@H](NC(=O)Nc2ccc(C(F)(F)F)cc2)[C@H](CO)O1 | -11 | 15 | / | -1[16.7 µM] | 0
C[C@@H]1CN([C@@H](C)CO)C(=O)c2cccc(NC(=O)Nc3ccc(C(F)(F)F)cc3)c2O[C@@H]1CN(C)CC1CC1 | 0 | 46 | / | -21[16.7 µM] | 5
NC(=O)c1oc2ccccc2c1NC(=O)c1ccc([N+](=O)[O-])o1 | 49 | 74* | 1 | -4 | -6
CC(=O)c1c(C)[nH]c(C(=O)CSc2nnc(C3CCCCC3)n2N)c1C | / | 11 | -1 | 64* | /
O=C(Nc1ccc2c(c1)OCO2)C1Cc2c(-c3ccc4c(c3)OCO4)ccnc2O1 (stereo not drawn) | 53* | 30 | -5 | -10 | 0
O=C(/C=C/c1cccc([N+](=O)[O-])c1)n1cnc2ccccc21 | 65* | 19 | 5 | -80 | 2
O=C(COC(=O)c1ccccc1C(=O)c1ccc(Cl)c([N+](=O)[O-])c1)NC1CC1 | 63* | 33 | 2 | -69 | -5
COc1cccc(-c2ccc3c(c2)[C@@H]2[C@@H](CCN2C(=O)c2ccc(F)cc2)[C@H](CO)N3)c1 | 8 | 43 | / | / | -1
O=C(CN1CCOCC1)NCC[C@H]1CC[C@H](NC(=O)Nc2ccc(C(F)(F)F)cc2)[C@H](CO)O1 | -3 | 7 | / | -5[16.7 µM] | -2
O=C(Cc1ccccn1)NCC[C@H]1CC[C@@H](NC(=O)Nc2ccccc2)[C@@H](CO)O1 | -6 | 50 | / | 17[16.7 µM] | 5
C[C@H](O)C#Cc1ccc2c(c1)O[C@H](CN(C)Cc1ccc(-c3ccccc3)cc1)[C@H](C)CN([C@@H](C)CO)S2(=O)=O | 15 | 81* | / | / | 0
Cc1cc2ncn(S(=O)(=O)N3CCOCC3)c2cc1C | / | / | -2 | / | /
c1ccc(CCn2cccc2)nc1 | 1 | 5 | 2 | 59* | 1
COc1ccccc1Nc1c2c(nc3ccccc13)CCC2 | 62* | 42 | -4 | 27 | 9.8*
Cc1ccc(S(=O)(=O)Nc2ccc3c(c2)C(=O)N([C@H](C)CO)C[C@H](C)[C@H](CN(C)S(=O)(=O)c2ccc(Cl)cc2)OCCCC[C@H](C)O3)cc1 | 18 | 66* | / | -7[16.7 µM] | 2
COc1ccccc1NC(=O)N1CCCCN2[C@@H](CO)[C@@H](c3ccc(-c4cccc(C)c4)cc3)[C@@H]2C1 | 57* | 104* | / | / | -3
CC(=O)c1c(C)[nH]c(C(=O)OCCCCN2C(=O)c3ccccc3C2=O)c1C | / | 25 | -6 | 98* | /
O=C(C[C@@H]1C[C@H]2c3cc(NS(=O)(=O)c4ccc(F)cc4)ccc3O[C@H]2[C@@H](CO)O1)NC1CCCC1 | -2 | -1 | / | 6[16.7 µM] | -2
c1ccc2c(-c3nc4ccccc4[nH]3)cccc2c1 | -2 | 10 | -4 | -211 | -1
O=C(O)CCSc1ncnc2sc(-c3ccccc3)cc12 | 69* | 0 | -13 | 68* | -4
CO[C@@H]1CN(C)C(=O)c2cc(NC(=O)c3ccc(-c4ccccc4)cc3)ccc2OC[C@H](C)NC[C@H]1C | 54* | 84* | / | / | -9
COc1cccc(C(=O)Nc2ccc3c(c2)OC[C@@H](C)N(C)C[C@@H](C)[C@@H](OC)CN(C)C3=O)c1 | -11 | -3 | / | -5[16.7 µM] | -1
C[C@H](CO)N1C[C@H](C)[C@@H](CN(C)S(=O)(=O)c2ccccc2)Oc2ncc(/C=C/c3ccccc3)cc2C1=O | 10 | / | / | 12[16.7 µM] | -1
O=C(Nc1ccccc1F)N1CCCCN2[C@H](CO)[C@@H](c3ccc(C#Cc4ccccc4)cc3)[C@@H]2C1 | / | -22 | / | / | 3
SMILES | EWS-Fli inh | PAX8 reporter | GAA850 FXN act | HIV Env fusion | CFTR F508del cor
CN(C)CCNC(=O)c1cccc2nc3c(ccc4ccccc43)nc12 | 28 | 43 | 5 | -31 | 19*
O=C(NCc1ccc2c(c1)OCO2)[C@@H]1[C@@H](CO)[C@@H]2Cn3c(cccc3=O)[C@H]1N2Cc1ccccc1 | -2 | 6 | / | / | 0
CCCC(=O)N1CC2(C1)CN(Cc1nccs1)[C@@H](CO)c1[nH]c3cc(OC)ccc3c12 | 19 | / | / | / | 1
CC(C)=NNc1ncnc2nc[nH]c12 | -2 | 70* | 8 | 19 | /
O=C(Nc1ccccc1)N1CCCCN2[C@H](C1)[C@H](c1ccc(C#Cc3ccccc3)cc1)[C@@H]2CO | 1 | 50 | / | / | 2
COc1ccc(NC(=O)N(C)C[C@@H]2OCCCC[C@@H](C)Oc3ccc(NC(=O)Nc4cccc5ccccc45)cc3C(=O)N([C@H](C)CO)C[C@@H]2C)cc1 | -1 | -6 | / | -5[16.7 µM] | 0
C[C@@H]1CN([C@H](C)CO)C(=O)CCCn2cc(nn2)CO[C@H]1CN(C)C(=O)CCCN(C)C | -14 | / | / | 4[16.7 µM] | 0
C=C1C(=O)O[C@H]2[C@H]1[C@@H](O)CC(=C)[C@@H]1CC(=O)[C@@H](C)[C@H]21 | / | / | 9.3* | / | /
OCC(CCc1c[nH]c2ccccc12)c1c[nH]c2ccccc12 (stereo not drawn) | -4 | 26 | / | 6 | 3
C[C@@H]1CN([C@H](C)CO)S(=O)(=O)c2ccc(C#C[C@@H](C)O)cc2O[C@H]1CN(C)Cc1ccc(-c2ccccc2)cc1 | 37 | ? | / | / | 3
COCC(=O)Nc1ccc2c(c1)C(=O)N(C)C[C@H](OC)[C@@H](C)CN(CC1CC1)[C@H](C)CO2 | 1 | -12 | / | / | 1
CCNC1CCC(Nc2ccnc3cc(Cl)ccc23)CC1 (stereo not drawn) | 4 | 19 | -1 | 74* | 1
C[C@H](CO)N1C[C@H](C)[C@H](CN(C)S(=O)(=O)c2ccc(F)cc2)Oc2ccc(NC(=O)CCC(F)(F)F)cc2C1=O | -6 | 4 | / | 8[16.7 µM] | 0
C[C@H](CO)N1C[C@H](C)[C@H](CN(C)C(=O)Nc2ccc(C(F)(F)F)cc2)Oc2c(NS(=O)(=O)c3ccc(F)cc3)cccc2C1=O | -5 | / | / | 57*[16.7 µM] | 2
CC(C)C[C@@H](CN1CCC[C@@H]1CN1C(=O)C(=O)NC[C@@H]1Cc1ccccc1)N1C[C@H](Cc2ccc(O)cc2)N(CC2CCCCC2)C(=O)C1=O | 22 | -8 | -1 | -31 | -1
O=C(C1CCCCC1)N1CCN(c2ccnc3cc(Cl)ccc23)CC1 | 22 | 12 | -1 | 57* | 1
CO[C@@H](C(=O)N(C)C[C@H]1OCc2ccccc2-c2c(n(C)c3ccccc23)C(=O)N([C@@H](C)CO)C[C@H]1C)c1ccccc1 | -1 | 10 | / | -48[16.7 µM] | 0
C[C@H]1CN([C@@H](C)CO)C(=O)Cc2cc(NC(=O)Nc3ccccc3)ccc2O[C@H]1CN(C)S(=O)(=O)c1cccs1 | 1 | 30 | / | 70*[16.7 µM] | 0
COCCNC(=O)c1cc2c(c(-c3cccc(C4=CCCCC4)c3)n1)[C@H](CCO)N([S@@](=O)C(C)(C)C)C2 | / | -2 | / | / | 3
